# Reference: publication PMC5540273 (PLoS ONE, 2017)
# Read-outs that look alike come from different tables or passages of the source.
# Tests used:
# [1] = tested on: T1, ASK2; settings: concentration: 1 μM,replicates: in singlicate; n = 1
# T1 construct: gene MAP3K6
# [2] = tested on: AURKA; settings: concentration: 1 μM,replicates: in singlicate; n = 1
# [3] = tested on: AURKB; settings: concentration: 1 μM,replicates: in singlicate; n = 1
# [4] = tested on: AURKC; settings: concentration: 1 μM,replicates: in singlicate; n = 1
# [5] = tested on: AXL; settings: concentration: 1 μM,replicates: in singlicate; n = 1
# [6] = tested on: T2, BIKE; settings: concentration: 1 μM,replicates: in singlicate; n = 1
# T2 construct: gene BMP2K
# [7] = tested on: BLK; settings: concentration: 1 μM,replicates: in singlicate; n = 1
# [8] = tested on: BMPR1A; settings: concentration: 1 μM,replicates: in singlicate; n = 1
# [9] = tested on: BMPR1B; settings: concentration: 1 μM,replicates: in singlicate; n = 1
# [10] = tested on: BMPR2; settings: concentration: 1 μM,replicates: in singlicate; n = 1
# [11] = tested on: BMX; settings: concentration: 1 μM,replicates: in singlicate; n = 1
# [12] = tested on: BRAF; settings: concentration: 1 μM,replicates: in singlicate; n = 1
# [13] = tested on: T3, BRK; settings: concentration: 1 μM,replicates: in singlicate; n = 1
# T3 construct: gene PTK6
# [14] = tested on: BRSK1; settings: concentration: 1 μM,replicates: in singlicate; n = 1
# [15] = tested on: BRSK2; settings: concentration: 1 μM,replicates: in singlicate; n = 1
# [16] = tested on: BTK; settings: n = 1
# [17] = tested on: BUB1; settings: concentration: 1 μM,replicates: in singlicate; n = 1
# [18] = tested on: CAMK1B; settings: concentration: 1 μM,replicates: in singlicate; n = 1
# [19] = tested on: CAMK1D; settings: concentration: 1 μM,replicates: in singlicate; n = 1
# [20] = tested on: CAMK1G; settings: concentration: 1 μM,replicates: in singlicate; n = 1
# [21] = concentration: 1 μM,replicates: in singlicate
# 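Note: KINOMEscan kinase panel screen.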
smiles,measurement,setting,value
CN1CCN(CCCNc2nccc(-c3c(-c4ccc(F)cc4)nn4cc(C(N)=O)ccc34)n2)CC1 [GW622475],%Inh,[1],0%
same,%Inh,[2],20%
same,%Inh,[3],5%
same,%Inh,[4],10%
same,%Inh,[5],17%
same,%Inh,[6],26%
same,%Inh,[7],56%
same,%Inh,[8],0%
same,%Inh,[9],37%
same,%Inh,[10],0%
same,%Inh,[11],20%
same,%Inh,[12],49%
same,%Inh,[13],6%
same,%Inh,[14],9%
same,%Inh,[15],29%
same,%Inh,[16]; [21],0%
same,%Inh,[17],25%
same,%Inh,[18],0%
same,%Inh,[19],21%
same,%Inh,[20],21%
CN(c1ccc2c(c1)nc(NCc1ccc(F)cc1)n2C)c1ccnc(Nc2ccc(CS(C)(=O)=O)cc2)n1.Cl [GW813244],%Inh,[1],0%
same,%Inh,[2],77%
same,%Inh,[3],70%
same,%Inh,[4],67%
same,%Inh,[5],68%
same,%Inh,[6],33%
same,%Inh,[7],57%
same,%Inh,[8],16%
same,%Inh,[9],0%
same,%Inh,[10],10%
same,%Inh,[11],16%
same,%Inh,[12],96.8%
same,%Inh,[13],88%
same,%Inh,[14],0%
same,%Inh,[15],0%
same,%Inh,[16]; [21],0%
same,%Inh,[17],50%
same,%Inh,[18],0%
same,%Inh,[19],0%
same,%Inh,[20],22%
CC(=O)Nc1nc2cnc(Nc3cc(NC(=O)c4cccc(CC(C)(C)C#N)c4)ccc3C)nc2s1,%Inh,[1],0%
same,%Inh,[2],11%
same,%Inh,[3],3%
same,%Inh,[4],0%
same,%Inh,[5],20%
same,%Inh,[6],0%
same,%Inh,[7],32%
same,%Inh,[8],0%
same,%Inh,[9],2%
same,%Inh,[10],0%
same,%Inh,[11],9%
same,%Inh,[12],99.9%
same,%Inh,[13],0%
same,%Inh,[14],23%
same,%Inh,[15],14%
same,%Inh,[16]; [21],51%
same,%Inh,[17],30%
same,%Inh,[18],0%
same,%Inh,[19],8%
same,%Inh,[20],0%
FC(F)(F)c1cc(Br)cc(Nc2nccc(-c3cnn4ncccc34)n2)c1 [GW810578],%Inh,[1],25%
same,%Inh,[2],9%
same,%Inh,[3],16%
same,%Inh,[4],16%
same,%Inh,[5],3%
same,%Inh,[6],29%
same,%Inh,[7],0%
same,%Inh,[8],8%
same,%Inh,[9],7%
same,%Inh,[10],0%
same,%Inh,[11],10%
same,%Inh,[12],0%
same,%Inh,[13],0%
same,%Inh,[14],0%
same,%Inh,[15],0%
same,%Inh,[16]; [21],0%
same,%Inh,[17],16%
same,%Inh,[18],29%
same,%Inh,[19],5%
same,%Inh,[20],18%
Cn1ccc2ncnc(Oc3ccc(NC(=O)Nc4ccnc(C(F)(F)F)c4)c(Cl)c3)c21,%Inh,[1],0%
same,%Inh,[2],18%
same,%Inh,[3],34%
same,%Inh,[4],0%
same,%Inh,[5],12%
same,%Inh,[6],0%
same,%Inh,[7],0%
same,%Inh,[8],0%
same,%Inh,[9],6%
same,%Inh,[10],0%
same,%Inh,[11],17%
same,%Inh,[12],45%
same,%Inh,[13],0%
same,%Inh,[14],0%
same,%Inh,[15],0%
same,%Inh,[16]; [21],0%
same,%Inh,[17],5%
same,%Inh,[18],0%
same,%Inh,[19],0%
same,%Inh,[20],31%
O=C(Nc1ccc(Oc2ccc3nc(NC(=O)C4CC4)cn3n2)c(F)c1)c1cccn(-c2ccccc2)c1=O,%Inh,[1],0%
same,%Inh,[2],0%
same,%Inh,[3],4%
same,%Inh,[4],42%
same,%Inh,[5],90.4%
same,%Inh,[6],25%
same,%Inh,[7],90.3%
same,%Inh,[8],12%
same,%Inh,[9],0%
same,%Inh,[10],0%
same,%Inh,[11],46%
same,%Inh,[12],41%
same,%Inh,[13],72%
same,%Inh,[14],3%
same,%Inh,[15],5%
same,%Inh,[16]; [21],0%
same,%Inh,[17],0%
same,%Inh,[18],0%
same,%Inh,[19],14%
same,%Inh,[20],0%
CCn1c(-c2nonc2N)nc2cncc(Br)c21 [SB-738004],%Inh,[1],0%
same,%Inh,[2],14%
same,%Inh,[3],17%
same,%Inh,[4],0%
same,%Inh,[5],22%
same,%Inh,[6],23%
same,%Inh,[7],0%
same,%Inh,[8],0%
same,%Inh,[9],17%
same,%Inh,[10],58%
same,%Inh,[11],27%
same,%Inh,[12],0%
same,%Inh,[13],10%
same,%Inh,[14],0%
same,%Inh,[15],0%
same,%Inh,[16]; [21],47%
same,%Inh,[17],93.7%
same,%Inh,[18],34%
same,%Inh,[19],15%
same,%Inh,[20],16%
Cn1cc(-c2cccc3c(N)c(C(N)=O)nnc23)cn1,%Inh,[1],33%
same,%Inh,[2],6%
same,%Inh,[3],27%
same,%Inh,[4],53%
same,%Inh,[5],22%
same,%Inh,[6],70%
same,%Inh,[7],6%
same,%Inh,[8],16%
same,%Inh,[9],21%
same,%Inh,[10],72%
same,%Inh,[11],15%
same,%Inh,[12],30%
same,%Inh,[13],8%
same,%Inh,[14],11%
same,%Inh,[15],18%
same,%Inh,[16]; 1 µM,86%
same,%Inh,[17],32%
same,%Inh,[18],0%
same,%Inh,[19],29%
same,%Inh,[20],7%
CCOC(=O)N1CCC(n2cnc(-c3ccc(F)cc3)c2-c2ccnc(N)n2)CC1 [SB-219952],%Inh,[1],0%
same,%Inh,[2],19%
same,%Inh,[3],37%
same,%Inh,[4],19%
same,%Inh,[5],19%
same,%Inh,[6],4%
same,%Inh,[7],1%
same,%Inh,[8],10%
same,%Inh,[9],0%
same,%Inh,[10],22%
same,%Inh,[11],13%
same,%Inh,[12],14%
same,%Inh,[13],0%
same,%Inh,[14],0%
same,%Inh,[15],19%
same,%Inh,[16]; [21],32%
same,%Inh,[17],0%
same,%Inh,[18],48%
same,%Inh,[19],3%
same,%Inh,[20],0%
O=C1NCCc2[nH]c(-c3ccncc3)cc21,%Inh,[1],0%
same,%Inh,[2],28%
same,%Inh,[3],0%
same,%Inh,[4],11%
same,%Inh,[5],8%
same,%Inh,[6],33%
same,%Inh,[7],15%
same,%Inh,[8],27%
same,%Inh,[9],92.9%
same,%Inh,[10],43%
same,%Inh,[11],35%
same,%Inh,[12],0%
same,%Inh,[13],0%
same,%Inh,[14],0%
same,%Inh,[15],6%
same,%Inh,[16]; [21],0%
same,%Inh,[17],20%
same,%Inh,[18],1%
same,%Inh,[19],11%
same,%Inh,[20],0%
